# Measurements as given in publication PMC8384837, “Expanding the binding specificity for RNA recognition by a PUF domain”.
# Tests used:
# Assay in all cases: yeast three-hybrid, YBZ-1, SC-Leu-His + 0.5 mM 3-AT, 4 days
# Conditions in all cases: tags: N-Gal4 AD-HA kept; label: inside an RPR1-promoter hybrid RNA with tandem MS2 sites; ssRNA
# [1] = target: PUM1 PUF domain R4-GPH (Homo sapiens, UniProt Q14671 828-1176, N971G;H972P;Q975H)
# Procedure, shortened: (§1)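 The interaction score is the log change in how often each variant appears, from input to selection. Frequencies came from PCR-amplified, Illumina-sequenced repeat regions of Pumilio-1 PUF domain libraries grown in strain YBZ-1 (LexA–MS2 coat fusion, HIS3 reporter) alongside matching RNA elements. Input plates were SC-Leu and selection plates were SC-Leu-His + 0.5 mM 3-AT, each for four days, and the log2 calculation used a pseudocount of 1 where a variant was absent.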
# [2] = target: PUM1 PUF domain R1-KRF (Homo sapiens, UniProt Q14671 828-1176, S863K;Q867F)
# Procedure, shortened: as §1
# [3] = target: PUM1 PUF domain R3-VFD (Homo sapiens, UniProt Q14671 828-1176, C935V;R936F;Q939D)
# Procedure, shortened: as §1
# [4] = target: PUM1 PUF domain R7-RRL (Homo sapiens, UniProt Q14671 828-1176, S1079R;N1080R;E1083L)
# Procedure, shortened: as §1
# [5] = target: PUM1 PUF domain R3-KPV (Homo sapiens, UniProt Q14671 828-1176, C935K;R936P;Q939V)
# Procedure, shortened: as §1
# [6] = target: PUM1 PUF domain R8-RFR (Homo sapiens, UniProt Q14671 828-1176, N1122R;Y1123F;Q1126R)
# Procedure, shortened: as §1
# [7] = target: PUM1 PUF domain R3-CRM (Homo sapiens, UniProt Q14671 828-1176, Q939M)
# Procedure, shortened: as §1
# [8] = target: PUM1 PUF domain R3-YRE (Homo sapiens, UniProt Q14671 828-1176, C935Y;Q939E)
# Procedure, shortened: as §1
# [9] = target: T1, PUM1 PUF domain R6-NYV (Homo sapiens, UniProt Q14671 828-1176, Q1047V)
# T1 sequence: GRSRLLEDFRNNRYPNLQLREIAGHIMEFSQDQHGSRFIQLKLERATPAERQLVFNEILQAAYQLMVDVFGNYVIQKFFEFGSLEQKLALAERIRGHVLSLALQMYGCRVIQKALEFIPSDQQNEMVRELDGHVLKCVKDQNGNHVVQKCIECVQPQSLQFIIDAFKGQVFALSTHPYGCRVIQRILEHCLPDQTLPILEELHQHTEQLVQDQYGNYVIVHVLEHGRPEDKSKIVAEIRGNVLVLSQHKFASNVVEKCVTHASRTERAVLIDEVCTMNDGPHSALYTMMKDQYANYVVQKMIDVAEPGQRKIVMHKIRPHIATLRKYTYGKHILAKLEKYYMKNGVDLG
# Procedure, shortened: as §1
# [10] = target: PUM1 PUF domain R1-RWD (Homo sapiens, UniProt Q14671 828-1176, S863R;R864W;Q867D)
# Procedure, shortened: as §1
sequence,measurement,setting,value
GGCUAGAACUAGUGGAUCCCCCGGCGCCCGGCGGCUCGAGCCCGGGUAAGUGUAUAUAGUCUGCAUGCCGCCGGGCGCCAUGCCUGCAGGUCGACUCUAGAAAACAUG,binding signal,[1],1.26 log2 enrichment (interaction score)
GGCUAGAACUAGUGGAUCCCCCGGCGCCCGGCGGCUCGAGCCCGGGUAAGUGUAAAUCGUCUGCAUGCCGCCGGGCGCCAUGCCUGCAGGUCGACUCUAGAAAACAUG,binding signal,[2],3.25 log2 enrichment (interaction score)
GGCUAGAACUAGUGGAUCCCCCGGCGCCCGGCGGCUCGAGCCCGGGUAAGUGUAACUAGUCUGCAUGCCGCCGGGCGCCAUGCCUGCAGGUCGACUCUAGAAAACAUG,binding signal,[3],2.56 log2 enrichment (interaction score)
GGCUAGAACUAGUGGAUCCCCCGGCGCCCGGCGGCUCGAGCCCGGGUAAGUUUAAAUAGUCUGCAUGCCGCCGGGCGCCAUGCCUGCAGGUCGACUCUAGAAAACAUG,binding signal,[4],6.01 log2 enrichment (interaction score)
GGCUAGAACUAGUGGAUCCCCCGGCGCCCGGCGGCUCGAGCCCGGGUAAGUGUAAUUAGUCUGCAUGCCGCCGGGCGCCAUGCCUGCAGGUCGACUCUAGAAAACAUG,binding signal,[3],5.14 log2 enrichment (interaction score)
same,binding signal,[5],3.62 log2 enrichment (interaction score)
GGCUAGAACUAGUGGAUCCCCCGGCGCCCGGCGGCUCGAGCCCGGGUAAGCGUAAAUAGUCUGCAUGCCGCCGGGCGCCAUGCCUGCAGGUCGACUCUAGAAAACAUG,binding signal,[6],6.81 log2 enrichment (interaction score)
GGCUAGAACUAGUGGAUCCCCCGGCGCCCGGCGGCUCGAGCCCGGGUAAGUGUAAGUAGUCUGCAUGCCGCCGGGCGCCAUGCCUGCAGGUCGACUCUAGAAAACAUG,binding signal,[7],1.46 log2 enrichment (interaction score)
same,binding signal,[8],3.13 log2 enrichment (interaction score)
GGCUAGAACUAGUGGAUCCCCCGGCGCCCGGCGGCUCGAGCCCGGGUAAGUGUAAAUAGUCUGCAUGCCGCCGGGCGCCAUGCCUGCAGGUCGACUCUAGAAAACAUG,binding signal,[6],6.72 log2 enrichment (interaction score)
same,binding signal,[7],3.01 log2 enrichment (interaction score)
same,binding signal,[1],4.16 log2 enrichment (interaction score)
same,binding signal,[3],6.45 log2 enrichment (interaction score)
same,binding signal,[9],4.01 log2 enrichment (interaction score)
GGCUAGAACUAGUGGAUCCCCCGGCGCCCGGCGGCUCGAGCCCGGGUAAGUCUAAAUAGUCUGCAUGCCGCCGGGCGCCAUGCCUGCAGGUCGACUCUAGAAAACAUG,binding signal,[4],5.23 log2 enrichment (interaction score)
GGCUAGAACUAGUGGAUCCCCCGGCGCCCGGCGGCUCGAGCCCGGGUAAGUGUAAAUGGUCUGCAUGCCGCCGGGCGCCAUGCCUGCAGGUCGACUCUAGAAAACAUG,binding signal,[10],2.32 log2 enrichment (interaction score)
